BoNT-A LC inh2: inhibitors of Botulinum neurotoxin A light chain protease. multiplex microsphere protease substrate cleavage, flow cytometry. inhibition, % at 10 µM. hit rate 0.17% among 360,000; in the data active = inhibition above about 30%; inconclusive = no clear call, values can overlap the other calls; also: plate controls were buffer without enzyme for full effect and enzyme alone for no effect
Anthrax LF inh2: anthrax lethal factor protease inhibition | P15917 | multiplex microsphere protease cleavage assay, LF | inhibition, % at 10 µM | hit rate 0.12% among 360,000 | AID 588501; in the data active = inhibition above about 30%; inconclusive = no clear call, values can overlap the other calls; also: plate controls were buffer without enzyme for full effect and enzyme alone for no effect
Target sequence (P15917 whole entry, looked up): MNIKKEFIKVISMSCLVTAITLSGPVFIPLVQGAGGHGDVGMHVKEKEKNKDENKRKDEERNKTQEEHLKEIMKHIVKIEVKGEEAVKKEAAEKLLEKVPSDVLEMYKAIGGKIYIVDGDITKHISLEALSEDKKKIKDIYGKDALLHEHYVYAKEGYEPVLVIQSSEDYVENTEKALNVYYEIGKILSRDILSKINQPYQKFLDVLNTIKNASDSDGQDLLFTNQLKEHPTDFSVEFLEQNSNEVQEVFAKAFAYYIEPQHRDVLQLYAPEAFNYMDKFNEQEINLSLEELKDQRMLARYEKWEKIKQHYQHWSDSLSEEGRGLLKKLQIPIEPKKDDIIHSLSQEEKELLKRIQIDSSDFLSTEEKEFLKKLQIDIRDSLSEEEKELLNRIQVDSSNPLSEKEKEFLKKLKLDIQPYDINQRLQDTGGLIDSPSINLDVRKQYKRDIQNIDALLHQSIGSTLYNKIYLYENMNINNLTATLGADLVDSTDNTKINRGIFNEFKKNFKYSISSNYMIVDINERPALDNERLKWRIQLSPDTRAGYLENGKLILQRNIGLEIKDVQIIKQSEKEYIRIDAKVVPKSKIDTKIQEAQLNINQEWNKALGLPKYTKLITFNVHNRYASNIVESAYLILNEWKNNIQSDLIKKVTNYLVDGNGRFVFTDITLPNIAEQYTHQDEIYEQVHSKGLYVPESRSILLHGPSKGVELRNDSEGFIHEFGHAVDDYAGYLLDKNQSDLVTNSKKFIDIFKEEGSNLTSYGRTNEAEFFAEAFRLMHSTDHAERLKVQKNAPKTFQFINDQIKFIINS
Bead autofluor: counter-screen for toxin protease inhibitors: compound fluorescence. compound autofluorescence counterscreen, microsphere flow cytometry; active compounds read high. AID 624483. fluorescence intensity (test concentration not listed). hit rate 3.1% among 360,000; in the data active = fluorescence intensity above about 16000; inconclusive = no clear call, values can overlap the other calls
BoNT F protease: BoNT F light chain protease inhibition | hit rate 0.22% among 360,000 | Multiplex microsphere protease cleavage assay, flow cytometry | inhibition, % at 10 µM; in the data active = inhibition above about 35%, passing the limit was not always enough; inconclusive = no clear call, values can overlap the other calls; also: plate controls were buffer without enzyme for full effect and enzyme alone for no effect
Mtb FBA inh: inhibits M. tuberculosis FBA enzyme; inhibition, % at 1 µM; hit rate 2.3% among 360,000; purified M. tuberculosis FBA, fluorescence read-out; AID 588726; in the data active = inhibition above about 27%;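 also: 0% = vehicle and 100% = reference inhibitor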
GDH-TPI counter: GDH-TPI coupled enzyme inhibition counter-screen; GDH-TPI coupled enzyme counterscreen, NADH absorbance; inhibition, % at 4.8 µM; AID 588335; hit rate 1.2% among 360,000; in the data active = inhibition above about 30%;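 also: 0% = DMSO wells and 100% = wells lacking the enzyme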
BoNTA LC inh 1: blocks botulinum neurotoxin A light chain protease | shares compounds with BoNT F protease | multiplex microsphere protease assay, flow cytometry | inhibition, % at 10 µM | hit rate 3% among 720 | AID 602139; in the data active = inhibition above about 32%
BoNTF LC inh 1: blocks botulinum neurotoxin F light chain protease; shares compounds with BoNT F protease; multiplex microsphere protease cleavage assay, flow cytometry; inhibition, % at 10 µM; 720 tested, under 10 active; AID 602140
LF protease CP1: blocks anthrax lethal factor protease | shares compounds with BoNT F protease | multiplex microsphere protease cleavage assay, LF | inhibition, % at 10 µM | 720 tested, under 10 active
The depositor's hits bear a star; ? = inconclusive; / = not tested or not shown; + = active, no number. The list is not random: actives were taken first. Their share in the collection is about 6.6%. Unless noted, no rule for the calls is given here.

SMILES	BoNT-A LC inh2	Anthrax LF inh2	Bead autofluor	BoNT F protease	Mtb FBA inh	GDH-TPI counter	BoNTA LC inh 1	BoNTF LC inh 1	LF protease CP1
O=C(CCNC(=O)c1ccccc1)NCCc1ccc(Cl)cc1	1	38*	3849	-9	3	-3	-1	-7	-1
COc1ccc(-c2ncc3ccccn23)cc1OC	2	-8	2757	-16	2	-2	2	1	3
NC(=O)NCCC1=CCCCC1	-2	-6	10130	-5	1	7	/	/	/
COCCCNc1oc(-c2cccs2)nc1S(=O)(=O)c1ccc(C)cc1	2	0	4265	39*	-4	7	-2	-4	0
COc1ccc(-n2nnnc2C(c2ccccc2)N2CCN(C/C=C/c3ccccc3)CC2)cc1 (configuration not stated)	2	8	4222	7	0	/	/	/	/
COc1cc2nc(/C=C/c3ccc(N(C)C)cc3)sc2cc1SC	39*	-3	6632	-70	-1	19	3	-6	-3
Cc1cc2cc(CNC(=O)COc3ccccc3)ccc2n1C	69*	-26	2787	-72	0	1	6	-15	2
Cc1cc(C)c2c(c1)NC(c1cc3c(cc1Br)OCO3)C1CC=CC21 (configuration not stated)	4	-10	1899	+	-3	9	-1	2	-2
O=C(NC1CCCCC1)C1CC(=O)N(Cc2ccccc2)C1 (configuration not stated)	-1	2	6168	5	1	3	/	/	/
O=C(CC(=O)Nc1ccccc1F)Nc1ccccc1F	-4	42*	4769	-4	4	-6	-2	-6	-4
Cc1nn2c(c1-c1ccccc1)NC1=C(C(=O)CCC1)C2c1ccccc1 (configuration not stated)	28	3	12476	36*	115*	33*	0	-4	2
Oc1ccc(Oc2ccc(Oc3ccc(O)cc3)cc2)cc1	-5	-7	3666	8	0	-2	/	/	/
CCOC(=O)c1sc(=S)n(-c2ccccc2OC)c1N	0	-1	2343	-7	-3	15	/	/	/
COc1ccc(OCC(=O)OCC(=O)c2ccc(OC)c(F)c2)cc1	-2	-2	6537	-11	-1	-4	/	/	/
CCn1ccnc1CN1CCN(CC=C(C)C)C(CCO)C1 (configuration not stated)	4	-1	2683	48*	1	6	0	-4	-1
CCOC(=O)c1c(NC(C)=O)sc(/C(C)=N/Nc2ccc(C(=O)O)cc2)c1C	-3	-1	3616	6	1	10	/	/	/
COc1cc(OC)cc(C(=O)NCc2ccc3c(c2)cc(C)n3C)c1	73*	-47	2199	-82	-2	-3	1	-1	-4
Cc1ccc2nc(-c3ccccn3)c(N)n2c1	-2	-12	5253	-32	2	/	/	/	/
Clc1ccc(-c2ncc3ccccn23)cc1	51*	22	5802	3	11	1	0	-1	1
Cc1cccc(C)c1NC(=O)C1CC(=O)N(C(C)C)C1 (configuration not stated)	3	5	3715	35*	-1	-2	-1	-2	-1
COc1ccccc1CC(NC(C)=O)C(=O)N1CCN(C(=O)c2cccs2)CC1 (configuration not stated)	0	0	2805	-7	6	9	/	/	/
Cc1ccc2nc3c(cc2c1)c(NC(=O)C(C)(C)C)nn3CC(C)C	2	49*	2974	15	9	5	1	2	0
CC(C)C[C@@H](CN1CCC[C@@H]1CN1C(=S)NC[C@@H]1Cc1ccc(O)cc1)N1C[C@H](Cc2ccc(O)cc2)N(CC2CCCCCC2)C1=S	-1	-14	4614	-6	1	/	/	/	/
Cn1cc(C2NC(=O)c3ccccc3N2)c2ccccc21 (configuration not stated)	1	3	3912	9	13	8	/	/	/
COc1ccc(S(=O)(=O)N2CCSC2C)cc1C (configuration not stated)	-2	20	3569	44*	-1	4	-1	-5	-5
SMILES	BoNT-A LC inh2	Anthrax LF inh2	Bead autofluor	BoNT F protease	Mtb FBA inh	GDH-TPI counter	BoNTA LC inh 1	BoNTF LC inh 1	LF protease CP1
Cc1cccc(C2NC(c3cccc(C)c3)C(C)C(=O)C2C)c1 (configuration not stated)	0	8	2932	15	1	4	/	/	/
CCOC(=O)/C(C#N)=C/c1c(N2CCN(c3ccc(OC)cc3)CC2)nc2c(C)cccn2c1=O	-1	-7	3463	-47	0	9	/	/	/
Cc1ccc(S(=O)(=O)NC2(C(F)(F)F)C(=O)Nc3c2c(=O)n(C)c(=O)n3C)cc1 (configuration not stated)	0	-7	7134	2	0	13	/	/	/
CCCCn1c(N)c(N(CC(C)C)C(=O)c2ccc(N3C(=O)CCC3=O)cc2)c(=O)[nH]c1=O	/	/	/	/	3	3	/	/	/
Cc1ccccc1NC(=O)CN(c1ccc(F)cc1)S(C)(=O)=O	0	-5	3419	42*	2	4	0	-5	-2
CCCCN1CNC(=S)N(c2ccccc2OCC)C1	1	-2	7728	11	2	4	/	/	/
COCC(=O)NCc1ccc2c(c1)cc(C)n2C	5	1	1948	-5	3	14	3	-5	-1
COc1ccccc1Oc1ccc2c(c1)C(=O)N(CC(=O)O)C2=O	-1	2	3877	38*	6	4	-1	1	-1
CCOC(=O)C1CCCCN1S(=O)(=O)c1ccc2c(c1)CC(C)N2C(=O)C1CCC1 (configuration not stated)	-2	0	5625	-10	1	-7	/	/	/
O=C(NN=C1CCCCCCCCCCC1)c1ccccc1F	-1	-6	2529	-19	2	1	/	/	/
C=CCn1c(SCC(=O)c2cc(C)n(Cc3cccs3)c2C)nnc1-c1ccncc1	1	2	3140	0	0	3	/	/	/
CCn1cc(C(=O)NCc2ccccc2Cl)cn1	4	2	2098	40*	5	7	1	3	1
CCOc1ccccc1OCCCC(=O)NNC(=O)c1cc(C)oc1C	0	-8	3509	-3	5	9	/	/	/
O=C(CN1CCN(S(=O)(=O)c2ccc(F)c(Cl)c2)CC1)N1CCNC1=O	0	0	9154	-4	-2	-1	/	/	/
COc1cc2ccccc2cc1C(=O)N1CCN(c2ccccn2)CC1	-3	0	5717	-4	1	-13	/	/	/
COc1ccc(-c2cc(C(=O)Nc3ccc(F)cc3F)no2)cc1	0	32*	3706	-2	-3	1	1	-4	0
COc1cc(CCC(=O)O)on1	3	4	3555	62*	1	8	0	-4	-2
O=C(COC(=O)COc1ccc(Cl)cc1)NC1CC1	0	-6	3793	-2	2	6	/	/	/
COc1ccc(Br)cc1CNC(=O)CCC(=O)N1CCSc2ccccc21	-1	6	5894	-2	-2	7	/	/	/
